5 molecules from PubChem BioAssay (EPA / NIEHS) can be followed below.

In general, AC50 refers to the midpoint of the concentration-response curve, whichever way the signal moves.

A short description of assay [1]: ATG_DR4_LXR_CIS: Attagene CIS-FACTORIAL HepG2 Assay for human Liver X Receptor (LXR), DR4 submotif (AID 2282929). The note with it: HepG2 Attagene DR4 cis-reporter, mRNA transcription; actives raise or lower the signal. The procedure, abridged:
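Endogenous factor activity at a DR4 cis-element is read as reporter mRNA in transiently transfected HepG2 cells. Exposure lasts 24 h; transcripts are amplified, fluorescently labelled and sized by capillary electrophoresis, with DMSO as baseline.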

Assay [2] concerns the target Aryl hydrocarbon receptor (Homo sapiens) (UniProt P35869). The experiment in a line: ATG_Ahr_CIS: Attagene CIS-FACTORIAL HepG2 Assay for human Aryl Hydrocarbon Receptor (Ahr) (AID 2282930). To be noted: HepG2 AhR cis-factorial reporter transcription; actives raise or lower the signal. The procedure, abridged: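 Following 24 h of chemical dosing, transfected HepG2 liver cells with cis-driven reporter units were lysed for RNA; reporter mRNA was quantified via RT-PCR and capillary electrophoresis, and responses fitted bidirectionally from DMSO.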

Assay [3] in a line: ATG_AP_1_CIS: Attagene CIS-FACTORIAL HepG2 Assay for human Activator Protein 1 (AP-1) (AID 2282931). To be noted: HepG2 Attagene cis-factorial AP-1 reporter mRNA; actives raise or lower the signal. In short, it runs like this:
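Fluorescence of labelled PCR fragments separated by capillary electrophoresis gives reporter mRNA levels. HepG2 with transfected cis-regulated reporter units, 24 h exposure; DMSO serves as baseline for bidirectional curve fits.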

A short description of assay [4]: ATG_AP_2_CIS: Attagene CIS-FACTORIAL HepG2 Assay for human Activator Protein 2 (AP-2) (AID 2282932). The note with it: HepG2 AP-2 cis-reporter, Attagene transcription factor profiling; actives raise or lower the signal. In short, it runs like this: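 Cells (HepG2) transfected with promoter-driven reporter constructs, treated 24 h. Total RNA reverse-transcribed, reporter cDNA PCR-amplified, FAM-labelled by primer extension, digested, resolved by capillary electrophoresis. Activity fitted both directions versus DMSO.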

The nature of assay [5]: ATG_BRE_CIS: Attagene CIS-FACTORIAL HepG2 Assay for human Bone Morphogenetic Protein (BMP) Response Element (BRE) (AID 2282933). The note with it: HepG2 BMP response element reporter, Attagene transcription factor profiling; actives raise or lower the signal. The procedure, abridged:
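HepG2 cells transiently transfected with multiplexed cis-element reporter units were dosed with chemical for 24 h. Reporter mRNA was measured by RT-PCR with fluorescent labelling, HpaI digestion and capillary electrophoresis; bidirectional fitting relative to DMSO.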

The target of assay [6] is Transcription factor E2F1 (Homo sapiens) (UniProt Q01094). Nature of the assay: ATG_E2F_CIS: Attagene CIS-FACTORIAL HepG2 Assay for human E2F Transcription Factor 1 (AID 2282935). The note with it: HepG2 Attagene cis-reporter, E2F reporter RNA transcripts; actives raise or lower the signal. The procedure, abridged:
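First, HepG2 cells were transfected with reporter transcription units. Next, they were dosed for 24 h. Then RNA was isolated, converted to cDNA, PCR-amplified, FAM-labeled, HpaI-digested and analyzed by capillary electrophoresis.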

The nature of assay [7]: ATG_E_Box_CIS: Attagene CIS-FACTORIAL HepG2 Assay for human Enhancer Box (E-box) (AID 2282936). The note with it: HepG2 E-box cis-reporter transcription, actives raise or lower the signal. In short, it runs like this: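 Endogenous transcription factor activity was sensed in human HepG2 liver cells through transfected cis-promoter reporter units. After 24 h of dosing, total RNA was reverse-transcribed and reporter cDNA resolved by capillary electrophoresis.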

Assay [8] is described as follows: ATG_EGR_CIS: Attagene CIS-FACTORIAL HepG2 Assay for human Early Growth Response 1 (EGR1) (AID 2282938). To be noted: HepG2 Attagene CIS-FACTORIAL EGR reporter mRNA; actives raise or lower the signal. The procedure, abridged:
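HepG2, transient MRTU transfection (cis promoters), 24 h compound. RNA → RT (oligo-dT) → PCR → 6-FAM labelling → HpaI cut → CE fluorescence. Bidirectional fit, DMSO baseline.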

Assay [9] can be described thus: ATG_M_19_CIS: Attagene CIS-FACTORIAL HepG2 Assay for M19 Transcription Factor (Internal Marker) (AID 2282939). The note with it: HepG2 Attagene CIS-FACTORIAL M19 internal marker reporter; actives raise or lower the signal. In short, it runs like this:
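HepG2 cells transiently transfected with cis-regulated multiple reporter transcription units were dosed for 24 h; reporter mRNA was quantified by RT-PCR, 6-FAM primer-extension labelling, HpaI digestion and capillary electrophoresis, with bidirectional fitting against DMSO baseline.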

A short description of assay [10]: ATG_Ets_CIS: Attagene CIS-FACTORIAL HepG2 Assay for human Erythroblast Transformation Specific (ETS) (AID 2282941). To be noted: HepG2 ETS cis-reporter transcription, actives raise or lower the signal. The procedure, abridged: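 Bidirectional fit versus DMSO of reporter mRNA signal, detected by RT-PCR and capillary electrophoresis in HepG2 cells transiently transfected with cis-element reporters and dosed 24 h.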

The target of assay [11] is Hepatocyte nuclear factor 3-beta (Homo sapiens) (UniProt Q9Y261). The experiment in a line: ATG_FoxA2_CIS: Attagene CIS-FACTORIAL HepG2 Assay for human Forkhead box A2 (FOXA2) (AID 2282942). To be noted: HepG2 cis-reporter transcription factor activity, 24 h; actives raise or lower the signal. The procedure, abridged:
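Cells: HepG2, transient multiplex reporter transfection. Exposure 24 h. Detection: reporter-specific RT-PCR, fluorescent labelling, restriction digest, capillary electrophoresis. Analysis: bidirectional curve fit, DMSO as negative control.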

The nature of assay [12]: ATG_FoxO_CIS: Attagene CIS-FACTORIAL HepG2 Assay for human Forkhead box O (FoxO) (AID 2282943). To be noted: HepG2 Attagene cis-reporter, FoxO element, mRNA; actives raise or lower the signal. The procedure, abridged: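 24 h chemical exposure, HepG2 with transient cis-MRTU transfection. RNA extraction, oligo(dT) RT, reporter-specific PCR, primer-extension labelling, HpaI digestion, CE fragment analysis; bidirectional fit, DMSO baseline.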

Assay [13] in a line: ATG_GATA_CIS: Attagene CIS-FACTORIAL HepG2 Assay for human GATA Binding Protein (AID 2282944). To be noted: HepG2 GATA cis-element reporter, Attagene multiplex mRNA; actives raise or lower the signal. The procedure, abridged:
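HepG2 cells transiently transfected with multiplexed cis-element reporter units reflecting endogenous transcription factor activity; reporter mRNA measured after 24 h dosing by RT-PCR, 6-FAM labeling, HpaI digestion and capillary electrophoresis. Bidirectional fitting versus DMSO baseline.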

A short description of assay [14]: ATG_GLI_CIS: Attagene CIS-FACTORIAL HepG2 Assay for human Zinc Finger Protein GLI1 (AID 2282945). To be noted: HepG2, Attagene cis-factorial reporter mRNA, GLI element; actives raise or lower the signal. The procedure, abridged:
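HepG2 cells transiently transfected with cis-promoter multiplexed reporter units report endogenous transcription factor activity. After 24 h chemical exposure, reporter mRNA was quantified by RT-PCR, 6-FAM labelling, HpaI digestion and capillary electrophoresis, with bidirectional fitting against DMSO.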

In assay [15] the target is Bile acid receptor (Homo sapiens) (UniProt Q96RI1). The experiment in a line: ATG_IR1_CIS: Attagene CIS-FACTORIAL HepG2 Assay for human Nuclear Receptor Subfamily 1 Group H Member 4 (NR1H4), IR1 submotif (AID 2282946). To be noted: IR1 reporter transcription, actives raise or lower the signal. In short, it runs like this: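 Readout: reporter transcript levels by RT-PCR with fluorescent capillary electrophoresis, from HepG2 cells transiently transfected with multiplexed cis-regulated reporters and dosed 24 h. Gain- or loss-of-signal fitted versus DMSO negative control.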

A short description of assay [16]: ATG_ISRE_CIS: Attagene CIS-FACTORIAL HepG2 Assay for human Interferon Regulatory Factor 1 (IRF1) binding to an Interferon-Stimulated Response Element (ISRE) (AID 2282948). To be noted: HepG2 ISRE cis-reporter (Attagene), mRNA transcription readout; actives raise or lower the signal. In short, it runs like this: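 Uses HepG2 liver cells transfected with cis-regulated reporters and measures mRNA 24 h post-dosing through RT-PCR, primer-extension labelling and capillary electrophoresis, with DMSO as negative control.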

Assay [17] can be described thus: ATG_M_61_CIS: Attagene CIS-FACTORIAL HepG2 Assay for M61 Transcription Factor (Internal Marker) (AID 2282937). To be noted: HepG2 Attagene CIS-FACTORIAL M61 internal marker reporter; actives raise or lower the signal. In short, it runs like this: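 This endpoint serves as an internal background control within a multiplexed HepG2 cis-reporter panel. Cells are exposed for 24 h; reporter mRNA is amplified, fluorescently labelled and sized by capillary electrophoresis, with DMSO as negative control.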

Assay [18] can be described thus: ATG_ERE_CIS: Attagene CIS-FACTORIAL HepG2 Assay for Estrogen Response Element (ERE) (AID 2282940). To be noted: HepG2 ERE cis-reporter, Attagene RNA transcript; actives raise or lower the signal. The procedure, abridged: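 HepG2 cells transiently transfected with cis-promoter-driven multiplexed reporter transcription units report endogenous TF activity. After 24 h compound exposure, reporter mRNA is quantified by RT-PCR with capillary electrophoresis fluorescence; bidirectional fitting versus DMSO baseline.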

Assay [19] in a line: ATG_GRE_CIS: Attagene CIS-FACTORIAL HepG2 Assay for human Glucocorticoid Response Elements (GRE) (AID 2282947). The note with it: HepG2 GRE cis-reporter, Attagene multiplex mRNA; actives raise or lower the signal. The procedure, abridged: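 Cells (HepG2) bearing transfected cis-promoter reporter transcription units were treated with chemical for 24 hours. Reporter mRNA was measured via RT-PCR with capillary electrophoresis, and activity was fitted in both directions relative to DMSO.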

The target of assay [20] is Retinoic acid receptor alpha (Homo sapiens) (UniProt P10276). The experiment in a line: ATG_DR5_RAR_CIS: Attagene CIS-FACTORIAL HepG2 Assay for human Retinoic Acid Receptor Alpha (RARE), DR5 submotif (AID 2282934). To be noted: HepG2 Attagene cis-factorial RARE DR5 reporter, mRNA; actives raise or lower the signal. In short, it runs like this: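 Transfected HepG2 reporter cells are exposed to chemicals for 24 h. Then RNA is extracted and the DR5 element reporter transcript is measured by RT-PCR and capillary electrophoresis, with bidirectional curve fitting relative to DMSO.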

Calls of active or inactive are those of the source. Rule for the calls: active = hit-call score of the fitted dose curve at least 0.9, where 1 is the maximum; inactive = score below 0.9.

Sequence of Transcription factor E2F1 (Homo sapiens) (Q01094 whole entry, looked up): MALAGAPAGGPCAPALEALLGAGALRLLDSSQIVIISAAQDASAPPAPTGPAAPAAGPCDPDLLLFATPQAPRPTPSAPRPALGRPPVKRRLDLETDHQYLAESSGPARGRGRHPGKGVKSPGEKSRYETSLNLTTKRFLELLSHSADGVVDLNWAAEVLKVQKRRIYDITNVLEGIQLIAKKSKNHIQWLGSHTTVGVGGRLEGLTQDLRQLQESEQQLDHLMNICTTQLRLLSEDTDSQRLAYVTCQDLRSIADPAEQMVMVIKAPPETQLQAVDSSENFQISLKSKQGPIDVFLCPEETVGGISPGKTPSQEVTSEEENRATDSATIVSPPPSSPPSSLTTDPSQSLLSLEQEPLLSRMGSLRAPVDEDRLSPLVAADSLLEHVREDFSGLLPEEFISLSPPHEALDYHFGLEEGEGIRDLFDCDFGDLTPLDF
Sequence of Hepatocyte nuclear factor 3-beta (Homo sapiens) (Q9Y261 whole entry, looked up): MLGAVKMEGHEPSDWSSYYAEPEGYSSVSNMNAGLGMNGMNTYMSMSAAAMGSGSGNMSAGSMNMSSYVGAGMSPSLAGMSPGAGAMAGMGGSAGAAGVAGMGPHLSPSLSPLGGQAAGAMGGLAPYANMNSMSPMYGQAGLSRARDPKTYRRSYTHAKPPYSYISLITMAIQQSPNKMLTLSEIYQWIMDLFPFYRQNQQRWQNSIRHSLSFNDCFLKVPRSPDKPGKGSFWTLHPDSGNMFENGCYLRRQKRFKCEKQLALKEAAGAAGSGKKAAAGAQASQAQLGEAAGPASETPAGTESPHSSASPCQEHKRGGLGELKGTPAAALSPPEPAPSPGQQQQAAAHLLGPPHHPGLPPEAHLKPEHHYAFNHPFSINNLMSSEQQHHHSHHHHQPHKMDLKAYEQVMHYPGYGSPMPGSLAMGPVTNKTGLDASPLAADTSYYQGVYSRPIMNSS
Sequence of Bile acid receptor (Homo sapiens) (Q96RI1 whole entry, looked up): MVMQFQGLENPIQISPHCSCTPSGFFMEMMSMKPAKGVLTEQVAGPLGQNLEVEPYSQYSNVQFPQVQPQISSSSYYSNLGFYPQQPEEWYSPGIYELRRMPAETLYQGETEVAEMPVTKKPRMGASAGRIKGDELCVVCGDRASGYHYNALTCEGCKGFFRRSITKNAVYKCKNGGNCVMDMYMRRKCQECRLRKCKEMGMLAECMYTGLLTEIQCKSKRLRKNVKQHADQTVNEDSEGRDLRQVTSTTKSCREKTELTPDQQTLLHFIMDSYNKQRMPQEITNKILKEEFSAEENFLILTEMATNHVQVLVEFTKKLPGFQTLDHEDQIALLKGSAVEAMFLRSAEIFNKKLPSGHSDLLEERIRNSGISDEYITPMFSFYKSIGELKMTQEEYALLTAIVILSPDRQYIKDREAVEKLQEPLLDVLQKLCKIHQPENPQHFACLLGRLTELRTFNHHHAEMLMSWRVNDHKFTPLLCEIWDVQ
Sequence of Aryl hydrocarbon receptor (Homo sapiens) (P35869 whole entry, looked up): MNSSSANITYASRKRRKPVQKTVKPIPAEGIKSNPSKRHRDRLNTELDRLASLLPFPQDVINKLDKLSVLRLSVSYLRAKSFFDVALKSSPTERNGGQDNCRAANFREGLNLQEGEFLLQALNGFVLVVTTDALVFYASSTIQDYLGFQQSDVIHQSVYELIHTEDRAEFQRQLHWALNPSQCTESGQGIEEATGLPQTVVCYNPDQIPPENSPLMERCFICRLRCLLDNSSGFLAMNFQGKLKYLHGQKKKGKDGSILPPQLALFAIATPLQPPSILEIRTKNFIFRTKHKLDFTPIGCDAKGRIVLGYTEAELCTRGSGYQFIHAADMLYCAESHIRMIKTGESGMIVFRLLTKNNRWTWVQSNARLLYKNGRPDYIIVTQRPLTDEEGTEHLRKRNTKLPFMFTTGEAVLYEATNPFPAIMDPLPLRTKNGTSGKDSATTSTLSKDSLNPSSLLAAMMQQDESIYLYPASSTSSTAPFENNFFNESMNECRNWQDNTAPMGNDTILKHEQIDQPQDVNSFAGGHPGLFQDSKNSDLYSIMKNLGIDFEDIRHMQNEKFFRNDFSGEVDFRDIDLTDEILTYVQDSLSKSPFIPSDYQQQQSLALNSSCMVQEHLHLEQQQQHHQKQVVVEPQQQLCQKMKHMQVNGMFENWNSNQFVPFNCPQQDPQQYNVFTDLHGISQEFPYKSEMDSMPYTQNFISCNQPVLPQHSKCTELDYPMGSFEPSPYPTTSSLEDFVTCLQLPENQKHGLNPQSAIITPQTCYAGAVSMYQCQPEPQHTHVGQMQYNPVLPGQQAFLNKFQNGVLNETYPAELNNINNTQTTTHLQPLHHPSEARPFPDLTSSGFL
Sequence of Retinoic acid receptor alpha (Homo sapiens) (P10276 whole entry, looked up): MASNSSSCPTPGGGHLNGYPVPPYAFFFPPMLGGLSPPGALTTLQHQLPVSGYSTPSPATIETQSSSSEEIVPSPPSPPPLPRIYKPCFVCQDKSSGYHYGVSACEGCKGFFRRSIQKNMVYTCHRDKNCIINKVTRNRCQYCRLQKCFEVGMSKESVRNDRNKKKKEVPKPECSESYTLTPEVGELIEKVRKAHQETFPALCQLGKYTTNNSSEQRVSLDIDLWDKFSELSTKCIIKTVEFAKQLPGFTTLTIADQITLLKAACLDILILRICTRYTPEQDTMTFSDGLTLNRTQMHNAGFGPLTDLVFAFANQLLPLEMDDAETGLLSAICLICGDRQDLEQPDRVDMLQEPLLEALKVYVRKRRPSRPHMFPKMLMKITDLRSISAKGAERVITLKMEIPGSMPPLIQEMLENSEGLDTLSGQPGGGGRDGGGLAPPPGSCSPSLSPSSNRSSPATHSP

On to `O=C(O)C1(c2ccc3c(c2)OC[C@H](Cc2ccc(-c4ccccc4)cc2)[C@H]3O)CCCC1`, for which the call in [1], in assay [2], in assay [4], in [5], in assay [6] and in assay [7] was inactive. Further, the result in assay [8], in [9], in assay [10], in [11], in [12] and in [13] was inactive. Also, the outcome in assay [14] and in assay [15] was inactive. The figures for the AC50 in assay [3] and in assay [16] were 19.7 µM (active) and 2.83 µM (active), respectively.
With `FC(F)OCC(F)(F)C(F)(F)F`, the outcome in [1], in [2], in assay [3], in assay [4], in assay [5] and in assay [7] was inactive. Moreover, the molecule was classed as inactive in assay [17], in [8], in [9], in assay [18], in assay [10] and in [11]. The outcome in assay [12], in assay [13], in assay [14], in assay [15], in assay [19] and in [16] was inactive.
Take `Nc1ncn[nH]1`: the result in [1], in assay [2], in assay [3], in assay [4], in assay [5] and in assay [6] was inactive. In addition, the outcome in [7], in assay [9], in assay [10], in assay [12], in assay [13] and in assay [14] was inactive. The result in [15], in assay [19] and in assay [16] was inactive.
Take `C[C@H]1C(=O)O[C@@H]2CCN3CC=C(COC(=O)[C@](C)(O)[C@]1(C)O)[C@H]23`: the call in [1], in assay [3], in assay [4], in assay [5], in assay [20] and in assay [6] was inactive. Also, the result in assay [7], in [17], in [8], in assay [9], in [18] and in assay [10] was inactive. For the same molecule, the molecule was called inactive in assay [11], in assay [12], in [13], in assay [14], in assay [15] and in assay [19]. In assay [16], the call was inactive.
As for `CN(C)C(=S)S`, the half-maximal activity concentration (AC50) is 25.5 µM (active) in assay [1] and 25.9 µM (active) in [3]. Also, the outcome in assay [2], in assay [4], in assay [5], in assay [6], in assay [7] and in [17] was inactive. The result in assay [8], in assay [9], in [10], in assay [12], in [13] and in assay [14] was inactive. The molecule was classed as inactive in [16].
